Compound activity deposited in PubChem BioAssay by The Scripps Research Institute Molecular Screening Center.
Compounds with a hit are over-represented: about 3.5% of the library has one in this group of screens.
FBW7 activator = activators of human E3 ligase FBW7 | Q969H0 | AlphaScreen FBW7–phospho-cyclin E peptide binding, activator screen | normalized activity (activation), % at 26.1 µM | actives 0.13% (n = 650,000) | AID 1259310; in the data active means normalized activity above about 1.9%;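 further: purified mutant Fbw7 with reduced substrate affinity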
MITF primary = inhibitors of human MITF; O75030; actives 0.91% (n = 650,000); AID 1259374; AlphaScreen MITF homodimerization, bead proximity signal; inhibition, % at 2.6 µM; in the data active means inhibition above about 50%;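 further: 0% = vehicle wells with protein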
TEAD-YAP inh = TEAD-YAP interaction inhibition. HEK-TIYL cells, TEAD-Gal4/YAP UAS-luciferase luminescence. inhibition, % at 9.12 µM. actives 1.4% (n = 640,000); in the data active means inhibition above about 32%;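 further: 0% = median of test compound wells and 100% = reference inhibitor wells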
GPR151 activ = human GPR151 activation; actives 1% (n = 650,000); activation, % at 11.2 µM; PathHunter beta-arrestin GPR151 cells, luminescence; Q8TDV0; in the data active means activation above about 4.9%;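 further: 0% = median of compound wells and 100% = cells with positive control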
Target sequence (Q8TDV0 whole entry, looked up): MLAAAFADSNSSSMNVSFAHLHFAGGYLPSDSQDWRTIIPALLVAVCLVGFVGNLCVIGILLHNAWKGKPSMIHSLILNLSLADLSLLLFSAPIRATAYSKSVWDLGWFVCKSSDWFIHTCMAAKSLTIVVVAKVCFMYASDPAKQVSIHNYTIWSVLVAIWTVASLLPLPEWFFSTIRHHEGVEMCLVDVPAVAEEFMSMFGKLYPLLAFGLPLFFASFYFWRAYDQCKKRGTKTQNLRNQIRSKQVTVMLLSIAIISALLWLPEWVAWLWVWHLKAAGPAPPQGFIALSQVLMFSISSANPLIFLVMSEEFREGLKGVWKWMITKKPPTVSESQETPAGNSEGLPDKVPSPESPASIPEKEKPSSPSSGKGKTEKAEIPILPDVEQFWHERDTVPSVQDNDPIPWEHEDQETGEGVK
Numbers without * were called inactive; i = inactive; x = no result shown.

SMILES	FBW7 activator	MITF primary	TEAD-YAP inh	GPR151 activ
CCCN1CCN(c2cc(NCCO)c3c4c(onc24)-c2ccccc2C3=O)CC1	-0.5	24.2	21.4	-2.1
CC(C)N(CCNc1nc(Nc2ccc(-n3ccnc3)cc2)nc2c1ncn2-c1ccccc1)C(C)C	-0.2	7.8	33.9*	1.8
Cc1nc2c(-c3ccccc3)c(C)nn2c(C)c1CCC(=O)N1CCCCC1	0.3	-7.4	-4.5	1.0
COc1cc(CN2CCN(c3ccccc3C)CC2)cc(OC)c1OC	0.0	30.9	-4.2	0.1
CCCOc1ccc(C(=O)Nc2nc3ccccc3s2)cc1	-0.1	-9.6	5.8	-2.6
N/C(=N\OC(=O)c1ccc(F)cc1)c1ccc(Br)cc1	2.1*	1.0	1.4	1.0
Cc1ccccc1C(=O)Nc1ccc2nc(NC(=O)c3ccccc3C)sc2c1	0.1	7.2	54.9*	0.8
COc1ccccc1-c1csc(NC(=O)c2cc(OC)c(OC)c(OC)c2)n1	-0.1	i	12.0	-0.3
CC(=O)C1=C(O)CC(C)(C)CC1=Nc1ccccc1N	-0.1	7.7	-51.8	-10.5
CC(=O)C1C(c2ccc(F)cc2)C2C(C)=NN=C2CC1(C)O (stereo unspecified)	0.3	12.1	8.5	1.5
O=C1c2ccccc2C(=O)c2c(NCCCN(CCO)CCO)cccc21	-0.6	15.3	41.0*	0.6
CC(=O)c1cc(F)ccc1Oc1nc(C)nc2sc(C)c(C)c12	0.3	8.8	-18.6	-1.7
COc1cccc(C(=O)N2CCN(Cc3cccc4ccccc34)CC2)c1	0.0	33.2	1.2	1.3
O=[N+]([O-])c1cc(CN2CCCCC2)c(O)c2ncccc12	-0.9	73.0*	4.2	-1.5
COc1ccc(OC(C)C(=O)O/N=C(\N)c2ccc(C)cc2)cc1 (stereo unspecified)	0.4	3.1	9.3	-0.7
Cc1ccc(C(=O)C[n+]2cc(-c3ccc(C)cc3)n3c2CCCCC3)cc1	0.2	10.3	85.6*	-1.2
Nc1cccc2c1C(=O)N(c1ccc3ccccc3c1)C2=O	2.4*	1.1	-54.4	0.2
CC1CCN(S(=O)(=O)c2cccc(C(=O)Oc3cccc(NC(=O)c4ccccc4)c3)c2)CC1	0.6	15.0	36.6*	-0.2
O=C(N/N=C/c1ccc(O)c2ncccc12)c1ccco1	-0.3	104.0*	-33.2	1.1
COc1ccc2nc3oc(C(=O)N4CCOCC4)cc3cc2c1	0.0	10.3	64.3*	-4.7
c1cncc(-c2nc3c4ccccc4nc(N4CCC(N5CCCCC5)CC4)n3n2)c1	0.0	0.7	45.6*	-0.3
COc1ccccc1NC(=O)c1c(Cl)nc(Cl)c(Cl)c1Cl	0.5	8.1	63.5*	1.5
COC(=O)CCC(=O)Nc1ccc(-c2nc3ccc(C)cc3s2)cc1	-0.1	-1.1	72.4*	-1.8
O=C(NC12CC3CC(CC(C3)C1)C2)c1cc2ccccc2c(=O)o1	-0.1	7.1	-14.0	0.3
CC1Cc2ccccc2N1C(=O)c1cc([N+](=O)[O-])nn1Cc1ccccc1 (stereo unspecified)	-0.5	0.0	-4.3	1.5
SMILES	FBW7 activator	MITF primary	TEAD-YAP inh	GPR151 activ
COC(=O)c1ccc(N2CCCCCC2)c(NS(=O)(=O)c2ccc(OC)cc2)c1	-0.5	-4.0	56.7*	0.7
CN1CCN(C(=O)c2ccc(-c3nc4ccc(C(=O)NCCc5ccc(O)cc5)cc4s3)cc2)CC1	0.1	1.6	-4.3	0.7
CCCOC(=O)C1=C(C)NC(=O)NC1c1ccc(OCCC)cc1 (stereo unspecified)	0.0	-13.5	43.4*	-1.1
COc1cc(/C=C2/NC(=O)NC2=O)c(Br)cc1O	0.0	-2.2	9.5	0.4
COc1cccc(S(=O)(=O)N2CCN(c3ccc(C)nn3)CC2)c1	1.0	-7.7	14.4	-2.0
O=C(c1ccc(I)cc1)N1CCCc2ccccc21	-0.1	-3.9	13.8	0.6
Fc1ccc(-c2nnc3sc(CN4CCc5ccccc5C4)cn23)cc1	-0.1	14.5	0.6	0.5
CS(=O)(=O)c1ccc2nc(NC(=O)c3cc(Cl)ccc3[N+](=O)[O-])sc2c1	-0.1	14.2	39.9*	2.3
Oc1c(C(Nc2ccccn2)c2ccc3c(c2)OCO3)ccc2cccnc12 (stereo unspecified)	-1.1	22.1	86.6*	0.0
O=C(CCl)N(Cc1ccccc1)C1CCS(=O)(=O)C1 (stereo unspecified)	0.0	2.8	55.9*	-0.2
O=C(CN1CCCC1)Nc1ccc(-c2nc3cc(NC(=O)CN4CCCC4)ccc3o2)cc1	0.0	-2.9	36.4*	0.3
Cc1ccc(-n2ncc3c(N4CCOCC4)ncnc32)cc1C	0.1	9.7	78.7*	-7.0
O=C(CCC(=O)Nc1cc(C(F)(F)F)ccc1Cl)N/N=C\c1ccc(O)cc1O	-0.5	10.1	43.7*	1.5
COc1ccc(C2CC(=O)C=C(Nc3ccc(Br)cc3)C2)cc1OC (stereo unspecified)	0.1	10.8	-5.8	0.5
O=C1c2ccc(O)c(O)c2C(=O)c2c(O)ccc(O)c21	0.9	66.2*	2.1	1.5
COc1cccc(/C=N/NC(=O)c2cc(-c3cccc([N+](=O)[O-])c3)n[nH]2)c1O	0.0	11.1	71.9*	-0.4
COc1ccc(-c2noc(C3CCCN(S(=O)(=O)c4ccc(F)cc4)C3)n2)cc1 (stereo unspecified)	0.0	-0.9	-3.4	3.6
CCOc1cc(/C=C2/NC(=O)NC2=O)c(Br)cc1O	-0.2	-28.2	43.6*	-0.4
CCOC(=O)N1CCN(Cc2cc(=O)oc3c(C)cc(C)cc23)CC1	-0.3	-1.8	4.0	1.4
COc1ccc(-c2nc(NCCN3CCOCC3)c3ncn(-c4ccccc4)c3n2)cc1	0.4	16.4	46.6*	-0.8
COc1ccc(Br)cc1S(=O)(=O)n1cnc2cc([N+](=O)[O-])ccc21	-0.1	7.5	-0.3	4.2
O=C(OCC(=O)C12CC3CC(CC(C3)C1)C2)C1COc2ccccc2O1 (stereo unspecified)	0.3	4.5	5.1	0.9
c1ccc(-n2cnc3c(NCCN4CCOCC4)nc(Nc4cccnc4)nc32)cc1	0.0	-0.7	33.7*	0.7
CC(C)N(CCNC(=O)c1ccc2nc(Nc3ncccn3)sc2c1)C(C)C	-0.1	-4.1	-17.9	1.7
Cc1ncn(-c2ccc(Nc3cc(-c4nocc4-c4ccnn4C)ccn3)cc2)n1	-0.1	0.7	4.7	1.1
O=C(Nc1nncs1)c1cccc(Br)c1	0.0	0.3	-14.7	2.5
Cc1ccc(NC(=O)/C(Cl)=C\c2ccccc2)cc1	0.8	14.1	65.5*	-3.9
Cc1nnc2n1CCN(C(=O)/C(F)=C/c1ccccc1)CC2	1.9*	-3.6	-5.3	-0.3
COc1cc(CN2CCN(Cc3cccc(C)c3)CC2)cc(OC)c1OC	-0.6	41.9	-3.7	-0.2
COc1ccc(CCN2C(=O)CC(C(=O)Nc3ccc(C(C)=O)cc3)SC2=Nc2ccc(F)cc2)cc1 (stereo unspecified)	0.0	20.2	4.8	-0.5
